The full list was thinned out, with hits kept by preference.
mcGAS RapidFire = inhibitors of mouse cGAS; recombinant mouse cGAS, cGAMP by RapidFire MS; Q8C6L5; inhibition, % at 12.5 µM; AID 1259397; 130,000 tested, 0.18% active;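 active means inhibition of cGAS enzyme activity at or above 60%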;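 further: enzyme stimulated by 45 bp dsDNA with ATP and GTP substrates; cGAMP share of summed cGAMP plus half ATP and half GTP signals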
Target sequence (Q8C6L5 whole entry, looked up): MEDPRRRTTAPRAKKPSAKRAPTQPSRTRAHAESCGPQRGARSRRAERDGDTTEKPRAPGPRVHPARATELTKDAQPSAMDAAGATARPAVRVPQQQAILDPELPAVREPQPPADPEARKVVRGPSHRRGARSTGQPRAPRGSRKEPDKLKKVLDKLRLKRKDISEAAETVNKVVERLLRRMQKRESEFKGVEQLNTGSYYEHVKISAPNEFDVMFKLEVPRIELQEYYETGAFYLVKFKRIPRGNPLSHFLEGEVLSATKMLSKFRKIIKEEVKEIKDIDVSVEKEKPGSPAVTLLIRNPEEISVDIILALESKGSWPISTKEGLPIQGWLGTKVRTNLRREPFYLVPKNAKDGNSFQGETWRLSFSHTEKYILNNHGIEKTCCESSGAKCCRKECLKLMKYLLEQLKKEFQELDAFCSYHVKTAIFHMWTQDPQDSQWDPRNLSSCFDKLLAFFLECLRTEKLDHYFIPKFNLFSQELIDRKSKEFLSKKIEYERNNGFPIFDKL
Each line names hits and unclear results; the compound was inactive in the other large screens; ! = not active in a repeat.

Cn1c(=O)c2[nH]c(/C=N\NC(N)=S)nc2n(C)c1=O	none
COc1ccc(CCC(=O)N2CCN(Cc3nnc(C4CC4)o3)CC2)cc1	mcGAS RapidFire 94
O=C(COc1ccc(Cl)c2ccccc12)NCC(F)(F)F	none
CC1CCC(N2CC(C(=O)N3CCc4c(nnn4C)C3)CC2=O)CC1 (centres undefined)	none
CCOC(=O)C1=C(C)NNC(=Nc2cccc(C)c2C)S1	none
COc1cc(-c2nc(CN3CCCC3c3nc4ccccc4s3)c(C)o2)ccc1F (centres undefined)	none
CCN(CC)C(=S)SSC(=S)N(CC)CC	mcGAS RapidFire 76!
CN(C(=O)Nc1ccc(Cl)cc1-n1cccc1)C1CCOCC1	none
CCCN(CC1CC1)C(=O)Nc1cccc(NC(=O)OC)c1	none
CCC(C)NC(=O)CNc1ccccc1I (centres undefined)	none
O=C(Cc1ccc(C(F)(F)F)cc1)Nc1ncccc1O	none
Cc1c(C(=O)NCc2ccccc2C(F)(F)F)sc(=O)n1Cc1ccccc1F	none
FC(F)Oc1ccc(Br)cc1C=C1CCC=C1N1CCOCC1	none
CC(=O)c1ccccc1OS(=O)(=O)c1cc(Cl)ccc1Cl	none
N#CCC(=O)Nc1sc2c(c1C(N)=O)CCCC2	mcGAS RapidFire 91
COc1ccc(CN(C)Cc2nnc(C(C)C)o2)cc1OC(F)F	mcGAS RapidFire 81
CCN(CC)C(=S)SC(C)C(=O)NC1CC1 (centres undefined)	none
Cc1cccnc1NP1(=S)C(=C2N(C)c3ccccc3C2(C)C)C=NN1c1ccccc1 (centres undefined)	none
NC(=S)NN=Cc1c[nH]c2ccccc12	none
CN(C)/C=C1\C(=O)N(c2c(Cl)cccc2Cl)c2cc(C=C(C#N)C#N)ccc21	none
COc1cc(CSc2nnnn2-c2ccccc2)ccc1OC(F)F	none
O=C1NC(=O)C2C1Sc1c(sc(=O)n1Cc1ccccc1)C2c1c[nH]c2ccccc12 (centres undefined)	none
O=C(Nc1ncc([N+](=O)[O-])s1)c1cccs1	mcGAS RapidFire 86
O=C1Nc2ccc(Br)cc2C1=O	none
CCOc1ccc(C(=O)c2nc3c(n2O)CCCCC3)cc1OCC	none
Cc1nc2n(n1)CC(NCc1ccc(N3CCOCC3)c(F)c1)CC2 (centres undefined)	none
COc1coc(C(=O)Nc2nnc(C)s2)cc1=O	mcGAS RapidFire 70
C=CCn1cc(CN2CCN(Cc3ccc4c(c3)OCO4)C(=O)C2)c(C)n1	none
Cc1cnc(NC(C)CCN2CCOCC2)nc1N(C)C (centres undefined)	none
Cc1ccc(-c2csc3ncnc(NCC4COCCO4)c23)cc1C (centres undefined)	none
COC(=O)C1CCCCN1C(=O)CCc1nnc(CCc2ccc(OC)cc2)o1 (centres undefined)	none
O=C(NNC(=O)C1CCC(=O)N(Cc2ccccc2)C1c1ccccc1)C1CC1 (centres undefined)	none
CCCc1nc(C)sc1C(=O)N1CCCC1c1nnc2c(C(F)(F)F)cccn12 (centres undefined)	none
Cc1ccc(/C(=C2\OC(=O)c3ccccc32)[N+](=O)[O-])c(C)c1	none
Cc1[nH]c(=O)ccc1C(=O)N1CCN(Cc2ccc(Cl)s2)CC1	none
CCc1ccc(-c2nc(CSc3nc(=O)[nH]c(C)c3C(C)=O)cs2)cc1	none
N#CC(NC(=O)c1[nH]ncc1Br)c1cccc(Cl)c1 (centres undefined)	none
O=C(NCCc1cccnc1)c1ccc(Cl)cc1	none
Cc1cc(N2C(=O)c3oc4ccc(F)cc4c(=O)c3C2c2cccc([N+](=O)[O-])c2)no1 (centres undefined)	none
Cc1nc(C(C)C)sc1C(=O)N(C)Cc1cc(C(C)C)on1	none
Nc1nnc(Sc2ncc([N+](=O)[O-])s2)s1	mcGAS RapidFire 67
Cc1ccc2c(c1)c(CNC(=O)C1CNCC(=O)N1)nn2C (centres undefined)	mcGAS RapidFire 64
O=C(c1cccc2ccccc12)c1nc2c(n1O)CCCC2	none
O=C(CNCC1(c2ccc(F)cc2)CCOC1)Nc1cnccn1 (centres undefined)	none
CN1[C@@H](c2ccccc2)[C@@H](C(=O)N2CC(n3cccn3)C2)C[C@@]1(C)C(=O)O	none
O=C(c1n[nH]c(=O)c2ccccc12)N1CCN(S(=O)(=O)c2cccc(Cl)c2)CC1	mcGAS RapidFire 87
OC(C#Cc1ccccc1)c1ncc(-c2ccccc2)[nH]1 (centres undefined)	none
CCCCCC(=O)N/N=C(/C)Cn1nc([N+](=O)[O-])cc1C	none
CCCC(=O)C1=C(c2ccc(C)c(C)c2)N(C(=O)CCC)n2c(C)nnc2S1	none
CCOC(=O)C1(C(F)(F)F)C(C#N)C(N)=Nc2cc(-c3ccc(OC)cc3)nn21 (centres undefined)	none
Nc1c2ccccc2nc2ccccc12 (tested in a mixture with another compound)	none
C=CCSc1nnc(N)s1	none
COCCN(Cc1ccco1)S(=O)(=O)Cc1cccc(C)c1	mcGAS RapidFire 89
CCCCCC(=O)NN=Cc1ccc(O)c(OC)c1	none
COCCN(Cc1ccco1)C(=O)CNc1ccccc1Cl	none
O=c1c(O)c(-c2ccccc2)[nH]c2ccccc12	none
O=C(N1CCC(Nc2cccnn2)CC1)C1(c2ccc(F)cc2)CC1	none
CC(=O)c1c(C)[nH]c(C(=O)C(C)Sc2nnc(C3CC3)n2C2CC2)c1C (centres undefined)	none
CC(C)c1nc(NC(=O)c2[nH]ncc2Br)n(C)n1	mcGAS RapidFire 94
CSCC(=O)N1CCCC(Nc2ccc(C(C)C)cc2)C1 (centres undefined)	none
N#Cc1ccc(NCCc2ccc(Cl)cc2)nc1	none
CC(C(=O)Nc1ccc(Cl)cn1)N(C)Cc1ccsc1 (centres undefined)	mcGAS RapidFire 83
Cc1cccc(N2CCN(C(=O)C3CCC(=O)N(CCc4cccc(F)c4)C3)CC2)n1 (centres undefined)	none
Cc1csc(N2CCN(Cc3nnnn3C3CC3)CC2C)n1 (centres undefined)	none
Cn1c(COc2ccc(Cl)cc2)nnc1SCCOc1ccc(Cl)cc1	none
COCCS(=O)(=O)N(Cc1ccco1)c1ccc(F)cc1F	none
Fc1ccc(-c2cc3c(nn2)Nc2ccccc2N3)cc1	none
CN1C(=O)CC(C(=O)Nc2ccccc2)SC1=Nc1ccc(Cl)c(C(F)(F)F)c1 (centres undefined)	none
Cc1ccc2c(c1)c(CNC(=O)CCc1c(C)nn(C)c1C)nn2C	none
O=C1Nc2ccc(Br)cc2/C1=c1/sc2n(c1=O)CCN=2	mcGAS RapidFire 81
CCn1c(O)c(C2=c3ccccc3=NC2=O)sc1=S	none
Cc1ccc(CN(Cc2ccco2)C(=O)c2ccc3c(c2)[nH]c(=O)n3C)s1	none
CC(=O)NCCNC(=O)C1(C)CCN1Cc1ccc(-c2ccccn2)cc1 (centres undefined)	none
C/C(=N/Nc1nc(Cl)c(C#N)c(Cl)c1Cl)c1ccc(N)cc1	none
Cc1sc(N=Cc2ccccc2O)c(C#N)c1C	none
Cc1ccc(C(=O)c2nc3c(n2O)CCCCC3)cc1	mcGAS RapidFire 90
Cn1c(-c2ccc(CN3CCn4cncc4C3)o2)nc2ccccc21	none
O=C(c1n[nH]c(C2CC2)c1Cl)N1CCN(S(=O)(=O)c2ccccc2)CC1	none
COc1ncccc1NC(=O)NC1(c2ccc(Cl)cc2)CCC1	none
Cc1ccc(N2Cc3ccccc3C2=O)cc1	none
C=CCN1C(=O)C(=C2SC(=S)N(CC)C2=O)c2ccccc21	none
CC(C(=O)Nc1ccc(Cl)cn1)N(C)CC(=O)Nc1c(Cl)cccc1Cl (centres undefined)	none
O=C(Nc1ncc([N+](=O)[O-])s1)c1ccc(=O)n(Cc2ccc(F)cc2)c1	none
CCc1ccc(C2=Nc3nnnn3C(c3ccc(SC)cc3)C2)cc1 (centres undefined)	none
O=C(CCc1nc2ccccc2[nH]1)N1CCc2c(ncnc2N2CCOCC2)C1	none
S=c1nccc(-c2ccccc2)[nH]1	mcGAS RapidFire 74

Source: PubChem BioAssay
